FMDV inh – blocks foot and mouth disease virus; FMDV antiviral cell-based qHTS; Potency, µM (top dose mostly 57.9 µM), most hits filed as inhibitors; hit rate 1.2% among 410,000; AID 1159524; calls by dose curve; tested in HEK293T cells; also: read-out not given here; nearly all actives have a fitted effect of over 45% in size
Lassa entry inh – Lassa virus entry inhibition; Lassa virus pseudotype entry inhibition, cell reporter; Potency, µM (titrated, usually from 37.9 µM), hits mostly inhibitors; hit rate 1.2% among 300,000; AID 540256; calls by dose curve; tested in HEK293 cells; also: nearly all actives have a fitted effect of over 50% in size
Vaccinia Venus – inhibitors of vaccinia virus (Venus reporter). hit rate 0.46% among 330,000. AID 720580. Potency, µM (doses to about 36.5 µM), most hits filed as inhibitors. Vaccinia virus Venus reporter expression, fluorescence; calls by dose curve; tested in A549 cells; also: nearly all actives have a fitted effect of over 30% in size
VACV mCherry inh – inhibitors of vaccinia virus infection (mCherry reporter signal). Vaccinia virus mCherry reporter infection, fluorescence. Potency, µM (top dose mostly 36.5 µM), actives largely listed as inhibitors. hit rate 0.63% among 310,000. AID 720579; calls by dose curve; tested in A549 cells; also: nearly all actives have a fitted effect of over 35% in size
Marburg entry inh – Marburg virus entry inhibition; Potency, µM (top dose mostly 37.8 µM), most hits filed as inhibitors; hit rate 1.8% among 300,000; Marburg virus pseudotyped entry inhibition, cell reporter; AID 540276; calls by dose curve; tested in HEK293 cells
Large screens that a line does not name were inactive; ! = a repeat was not active. Hits are enriched below; roughly 3.2% of the tested compounds scored in any of these assays.

O=S(=O)(c1ccc(Cl)cc1)N1CCN(c2ncnc3sccc23)CC1	FMDV inh 14.1µM, Lassa entry inh inconclusive, Marburg entry inh inconclusive
Cc1c(C(=O)NCc2ccccc2)sc(=O)n1Cc1ccccc1F	none (no result: Lassa entry inh, Marburg entry inh)
CS(=O)(=O)N(CC(=O)Nc1cccc([N+](=O)[O-])c1)c1ccccc1	none (no result: Lassa entry inh, Marburg entry inh)
Cc1cc(=O)oc2cc(OCCCC[n+]3ccccc3)ccc12	Marburg entry inh inconclusive
O=C(Nc1ncc([N+](=O)[O-])s1)c1ccc2c(c1)OCO2	FMDV inh 3.2µM, Lassa entry inh inconclusive, Marburg entry inh 1.6µM
CCCCc1nc2cc(C(=O)N(C)C3CCOCC3)ccc2o1	Marburg entry inh inconclusive
O=C(Cc1ccccc1[N+](=O)[O-])NCC(=O)c1ccc2c(c1)OCO2	none
COC1(OC)N=C(N)C2(C#N)C(c3ccc(F)cc3)C12C#N (configuration not stated)	none
O=C1[C@H]2[C@@H]3[C@@H](O)[C@H](O)CC(=NOCc4ccccc4)[C@H]3CC[C@H]2C(=O)N1C[C@@H]1CCCO1	none (no result: FMDV inh, Lassa entry inh, Vaccinia Venus, VACV mCherry inh)
O=C1c2ccccc2NC(c2cn[nH]c2-c2ccc(Cl)cc2)N1O (configuration not stated)	FMDV inh 14µM, Lassa entry inh inconclusive, VACV mCherry inh inconclusive, Marburg entry inh inconclusive
COc1ccccc1NC(=O)COc1ccc(Br)cc1CO	none (no result: Vaccinia Venus, VACV mCherry inh)
COc1cc(CN2CCN(Cc3ccc(SC)cc3)CC2)cc(OC)c1O	FMDV inh inconclusive
COCCNC(=O)C(=O)Nc1ccc2c(c1)N(S(=O)(=O)c1cccs1)CCC2	Lassa entry inh 1.8µM, Vaccinia Venus inconclusive, Marburg entry inh inconclusive
COc1cc(/C=C/C(=O)NC(=O)c2ccccc2O)ccc1OC(C)=O	Vaccinia Venus inconclusive, VACV mCherry inh 5.62µM (no result: Lassa entry inh, Marburg entry inh)
O=C(Nc1c(F)cccc1F)c1cnc(N2CCN(c3ccccn3)CC2)c2ccccc12	FMDV inh 12.6µM, Lassa entry inh inconclusive, Marburg entry inh inconclusive (no result: Vaccinia Venus, VACV mCherry inh)
Cc1c(Br)c([N+](=O)[O-])nn1CCCC(=O)N1CCN(c2ccccc2)CC1	Marburg entry inh 12.6µM
CCn1cc2nc(SCc3cc(C)ccc3C)n(Cc3ccc(C)cc3)c(=O)c2n1	Lassa entry inh inconclusive, VACV mCherry inh inconclusive (no result: Marburg entry inh)
COc1ccccc1CNC(=O)COC(=O)Cn1cnc2c1c(=O)n(C)c(=O)n2C	none (no result: Lassa entry inh, Marburg entry inh)
O=C(c1ccc(Cl)cc1)N1CCN(c2ccnc3cc(Cl)ccc23)CC1	FMDV inh 28.2µM, Lassa entry inh inconclusive, VACV mCherry inh inconclusive, Marburg entry inh inconclusive
CN1CCC(Oc2ccccc2Sc2ccccc2)CC1	FMDV inh inconclusive, Lassa entry inh 8.2µM, Vaccinia Venus inconclusive, VACV mCherry inh inconclusive, Marburg entry inh 10µM
COc1ccc(C2CC(=O)N(Cc3ccc(F)cc3)c3ccccc3S2)cc1 (configuration not stated)	FMDV inh inconclusive (no result: Lassa entry inh)
COc1ccc2c(c1)CC(C(=O)NCCN1CCN(c3cccc(Cl)c3)CC1)CO2 (configuration not stated)	none (no result: Marburg entry inh)
O=C(Nc1ccc(S(=O)(=O)N2CCCC2)cc1)c1ccc(CN2CCOCC2)cc1	FMDV inh 16µM, Lassa entry inh inconclusive, Marburg entry inh inconclusive
CCN(CC)S(=O)(=O)c1ccc(O)c(NC(=O)c2cc(-c3cc(OC)c(OC)c(OC)c3)nc3ccccc23)c1	FMDV inh inconclusive, Lassa entry inh inconclusive, Marburg entry inh 10µM
N#Cc1c(NC(=O)CSc2nc(N)cc(=O)[nH]2)sc2c1CCCC2	FMDV inh inconclusive, Lassa entry inh inconclusive, Marburg entry inh 10µM
O=C1C(CSCc2ccccc2)NC(=S)N1c1ccccc1 (configuration not stated)	FMDV inh 28µM (no result: Lassa entry inh, Vaccinia Venus, VACV mCherry inh, Marburg entry inh)
O=C(C(Br)=Cc1ccccc1)c1ccccc1	FMDV inh 25.1µM, Lassa entry inh inconclusive, Vaccinia Venus inconclusive, VACV mCherry inh inconclusive, Marburg entry inh 5.01µM
CCS(=O)(=O)c1oc(-c2ccc(F)cc2)nc1S(=O)(=O)c1ccc(Br)cc1	FMDV inh 14.1µM, Lassa entry inh inconclusive, Vaccinia Venus inconclusive, Marburg entry inh inconclusive
O=C(Nc1cccc(F)c1)N1CCCC2(CCNCC2)C1	none (no result: Lassa entry inh, Vaccinia Venus, VACV mCherry inh, Marburg entry inh)
C[n+]1c(-c2ccccc2)cc2c(=Cc3ccc([N+](=O)[O-])cc3)c3ccccc3n21	FMDV inh inconclusive, Lassa entry inh 10µM, Marburg entry inh inconclusive
Cc1ccc2sc(NC(=O)CSc3nc(C)cc(C)c3C#N)nc2c1	Lassa entry inh inconclusive, Marburg entry inh inconclusive (no result: Vaccinia Venus, VACV mCherry inh)
Cc1ccn2c(Nc3ccccc3)c(-c3ccccn3)nc2c1	Lassa entry inh 5.8µM, VACV mCherry inh 2.24µM, Marburg entry inh inconclusive
CSc1ccc(C(=S)N2CCN(Cc3ccccc3)CC2)cc1	Lassa entry inh 16.4µM (no result: Vaccinia Venus, VACV mCherry inh)
COc1ccc(OC)c(Nc2nc(-c3ccncc3)nc3ccccc23)c1	FMDV inh inconclusive, Lassa entry inh inconclusive, Marburg entry inh inconclusive
COc1cccc(-c2ccc3c(N)c(C(=O)NCc4ccc(Cl)cc4)sc3n2)c1	Lassa entry inh 7.9µM, VACV mCherry inh inconclusive
CN1CCN(C(CNC(=O)C(=O)Nc2ccc3c(c2)OCCO3)c2ccc(F)cc2)CC1 (configuration not stated)	Lassa entry inh inconclusive, Marburg entry inh inconclusive
O=C(Nc1ccc([N+](=O)[O-])cc1)C1CC1(c1ccccc1)c1ccccc1 (configuration not stated)	Marburg entry inh inconclusive
O=C(CN1CCN(c2ccccn2)CC1)N1c2ccccc2CCc2ccccc21	none (no result: Vaccinia Venus, VACV mCherry inh)
COc1cc(OC)c(/C=C/c2ccncn2)c(OC)c1	none (no result: FMDV inh, Lassa entry inh, Marburg entry inh)
CCCn1c(NC(=O)c2ccc(Cl)c(S(=O)(=O)N3CCCC3)c2)nc2ccccc21	FMDV inh inconclusive, Lassa entry inh inconclusive, Vaccinia Venus 25µM, VACV mCherry inh 11µM, Marburg entry inh inconclusive
Cc1c([N+](=O)[O-])cc(C(=O)Nc2ccc(Cc3ccncc3)cc2)cc1[N+](=O)[O-]	FMDV inh inconclusive (no result: Vaccinia Venus, VACV mCherry inh)
Cc1cccc(C(=O)NCc2nc(-c3cccc(NC(=O)C4CCCN(C)C4)c3)oc2C)n1 (configuration not stated)	none (no result: Lassa entry inh, Marburg entry inh)
CC1(C(=O)Nc2ccc3c(c2)OCCO3)CSCC(=O)N1Cc1ccco1 (configuration not stated)	none (no result: Lassa entry inh, Marburg entry inh)
O=C1ON=C(c2ccc(Cl)cc2)/C1=C/c1ccc(O)cc1	FMDV inh 12.6µM, Marburg entry inh inconclusive
COC(=O)C1=C[C@@]2(c3ccc(F)cc3[C@@H](OC)[C@@H]2C)[C@@H]2C=C[C@H]1C2	none (no result: FMDV inh, Lassa entry inh, Vaccinia Venus, VACV mCherry inh)
Nc1ccc(C(=O)OCC(=O)N2c3ccccc3Sc3ccccc32)cc1[N+](=O)[O-]	Lassa entry inh 15.8µM, Marburg entry inh 20.6µM
CCc1nc2ccccc2c(C(=O)OCC(=O)Nc2cccc(S(=O)(=O)NC3=NCCCCC3)c2)c1C	FMDV inh 25µM, Lassa entry inh 22µM, Vaccinia Venus inconclusive, VACV mCherry inh inconclusive, Marburg entry inh inconclusive
COc1ccc(CNc2nc(S(=O)(=O)c3ccccc3)c(Cl)s2)cc1OC	FMDV inh 14µM, Lassa entry inh inconclusive, VACV mCherry inh inconclusive, Marburg entry inh inconclusive
O=C(c1ccccc1)C1OC1C(=O)c1ccccc1 (configuration not stated)	Lassa entry inh inconclusive, VACV mCherry inh inconclusive, Marburg entry inh 7.94µM
